Gli-Sufu block: Gli-Sufu pathway antagonism. Sufu-KO-LIGHT fibroblasts, Gli luciferase reporter luminescence. inhibition, % at 5 µM. actives 0.74% (n = 340,000). AID 588413;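 active = inhibition above about 55%, limit read from the data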
697 NFkB inh: inhibitors of the PMA/ionomycin-induced NF-kB reporter in 697 B cells | 697 B-cell NF-kB luciferase reporter, 16 h | inhibition, % at 4 µM | actives 0.33% (n = 330,000) | AID 435022; in the data active = inhibition above about 35%
H9c2 TAG inh: reduces triacylglycerol accumulation in H9c2 cells; Nile Red lipid (TAG) fluorescence; cells loaded with 200 µM oleic acid; actives 0.66% (n = 230,000); inhibition, % at 12.5 µM; AID 651582;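 active = pattern-corrected inhibition of lipid staining of at least 50% with the nuclear-stain viability signal not falling by more than 50%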
Shn3 3UTR inh: reduces Shn3 3'UTR luciferase signal in osteoblasts; actives 0.52% (n = 360,000); Clone20 osteoblast Shn3 3'UTR firefly luciferase, 24 h; inhibition, % at 12.5 µM; AID 588674;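 active = mean inhibition of at least 75% with every replicate also reaching 75%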
aSyn 5UTR inh: 5' untranslated region of α-synuclein, MLPCN primary screen; inhibition, % (tested at 7.5 µM); alpha-synuclein 5'UTR reporter, inhibitor activity; AID 1813; actives 0.82% (n = 300,000); in the data active = inhibition above about 60%;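 also: H4 neuroglioblastoma cells stably carrying SNCA 5'UTR luciferase fusion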
Jurkat NFkB inh: lowers PMA/ionomycin-induced NF-kB signal in Jurkat cells | inhibition, % at 4 µM | AID 435003 | PMA/ionomycin-induced NF-kB luciferase reporter, luminescence | actives 0.53% (n = 330,000); in the data active = inhibition above about 50%
TAG conf: triacylglycerol accumulation inhibition, confirmation; inhibition, % at 12.5 µM; shares compounds with H9c2 TAG inh; actives 71% (n = 990); H9c2 lipid accumulation, Nile Red fluorescence; cells loaded with 200 µM oleic acid;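 active = mean inhibition across replicates of 40% or more; inactive = mean inhibition below 40%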
Hits are given with their value; 0 = inactive; - = no result shown. Compounds with a hit are over-represented: about 2.3% of the library has one in this group of screens.

SMILES | Gli-Sufu block | 697 NFkB inh | H9c2 TAG inh | Shn3 3UTR inh | aSyn 5UTR inh | Jurkat NFkB inh | TAG conf
CCCCn1c(SCC(=O)Nc2nccs2)nc2ccccc2c1=O | 0 | 0 | 0 | 0 | 0 | 0 | -
CC(C)C[C@@H](CNC(=O)OC(C)(C)C)NC(=O)c1nc[nH]c1C(=O)N[C@@H](CC(C)C)C(=O)CNC[C@H](CC(C)C)NC(=O)c1nc[nH]c1C(=O)N[C@@H](Cc1c[nH]c2ccccc12)C(=O)OC(C)(C)C | 0 | 0 | 60.1 | 0 | - | 0 | 52.5
CCOC(=O)c1ccc(NC(=O)c2cn(-c3ccccc3)nc2-c2ccncc2)cc1 | 0 | 0 | 0 | 0 | 0 | 0 | -
COc1cccc2[nH]c3c(N4CCN(Cc5ccc6c(c5)OCO6)CC4)ncnc3c12 | - | 0 | - | - | 0 | 0 | -
CCOC(=O)c1c(CN2CCNCC2)nc2ccc(Cl)cc2c1-c1ccccc1 | 0 | - | 70 | 0 | - | - | 78
CC(C)(C)c1nc(NC(=O)Nc2ccccc2)sc1Br | 0 | 0 | 0 | 0 | 0 | 0 | -
Cc1cc(N2CCOCC2)c2c(N)c(C)cc(C)c2n1 | 0 | 0 | 0 | 0 | - | 0 | -
COc1cccc(NC(=O)N2CCc3nc(Nc4ccc(C(C)C)cc4)ncc3C2)c1 | - | - | 70.6 | 0 | - | - | 83.4
C[C@]12c3[nH]c4ccccc4c3CCN1C(=O)C(CC(=O)NCC13CC4CC(CC(C4)C1)C3)C[C@@H]2C(=O)N1CCCCC1 (stereo partly drawn) | 0 | 0 | 83.0 | 0 | - | 0 | 60.5
O=C(c1ccc(F)cc1F)N1CCCN(c2nc(-c3ccccc3)ns2)CC1 | 0 | 0 | 74.6 | 0 | 0 | 0 | 0
CCC(C)(C)NC(=O)C(c1ccc(OC)cc1)N(CC1CCCO1)C(=O)CCC(=O)Nc1cc(C)on1 (stereo not drawn) | 0 | 0 | 57.0 | 0 | 0 | 0 | 40.8
COc1ccc(CCNC(=O)Cn2nnc(C(=O)Nc3cccc(C)c3C)c2N)cc1OC | 0 | 0 | - | 0 | 0 | 0 | -
COc1ccc2[nH]c3c(c2c1)CCN1C(=O)C(CC(=O)NC/C=C(\C)CCC=C(C)C)C[C@H](C(=O)N(C(C)C)C(C)C)[C@@]31C (stereo partly drawn) | 0 | 0 | 54.5 | 0 | - | - | 55.2
CNC(=S)NN=C(C)CCCC(C)=NNC(=S)NC | 0 | - | 70.7 | 0 | - | - | 95.0
Cc1nn(CC(=O)OCCOc2ccc(Br)cc2)c(C)c1[N+](=O)[O-] | 0 | 0 | 0 | 0 | 0 | 0 | -
CN=C1c2cc3cc(OC)ccc3n2CCN1Cc1ccccc1 | 0 | - | 57.3 | 89.7 | 0 | - | 50.8
COc1ccc(-c2cnc3c(NC=O)cc(-c4cccc(NS(C)(=O)=O)c4)cn23)cc1OC | - | - | 64.8 | 0 | - | - | 58.4
CC(=O)c1ccc(-c2cnc3c(NC=O)cc(-c4ccc(C(=O)NC5CC5)cc4)cn23)cc1 | - | - | 54.3 | 0 | - | - | 51.5
CCC(C)(C)NC(=O)C(c1ccc(OC)cc1)N(Cc1cccs1)C(=O)CCC(=O)Nc1cc(C)on1 (stereo not drawn) | 0 | 0 | 71.6 | 0 | - | 0 | 67.9
COc1ccc(OC)c(-c2cc(C(=O)Nc3c(C)n(C)n(-c4ccccc4)c3=O)no2)c1 | 0 | 0 | - | 0 | 0 | 0 | -
COc1ccc(C(C(=O)NC(C)(C)C)N(Cc2cccs2)C(=O)CCC(=O)Nc2cc(C)on2)cc1 (stereo not drawn) | 0 | 0 | 69.6 | 0 | 0 | 0 | 49.0
COc1ccc(-c2cc(-c3ccccc3)nc(N)n2)c(O)c1 | 0 | - | 0 | 0 | - | - | -
COc1ccc(N(C(=O)CCl)C(C(=O)NC2CCCCC2)c2cccnc2)cc1 (stereo not drawn) | 0 | 0 | - | 0 | 0 | 0 | -
CC(C)(C)OC(=O)NCCCCCc1nnc(SCC(N)=O)o1 | 0 | 0 | 0 | 0 | 0 | 0 | -
COc1ccc(CNC(=O)C[C@H]2C[C@H](C(=O)N3CCCCC3)[C@@]3(CCc4ccccc4)c4[nH]c5ccc(Cl)cc5c4CCN3C2=O)cc1OC | 0 | 0 | 53.0 | 0 | - | - | 84.3
SMILES | Gli-Sufu block | 697 NFkB inh | H9c2 TAG inh | Shn3 3UTR inh | aSyn 5UTR inh | Jurkat NFkB inh | TAG conf
Cc1onc(-c2ccccc2)c1C(=O)Nc1ccc(S(=O)(=O)NC2=NCCCCC2)cc1 | 0 | 0 | 0 | 0 | 0 | 0 | -
O=C(NCCC1CCCCN1S(=O)(=O)c1cccs1)C(=O)Nc1ccccc1 (stereo not drawn) | 0 | 0 | 0 | 0 | 0 | 0 | -
CC(C)=CCC/C(C)=C/CNC(=O)C[C@H]1C[C@H](C(=O)N2CCCCC2)[C@@]2(CCc3ccccc3)c3[nH]c4cc(-c5ccco5)ccc4c3CCN2C1=O | 0 | 0 | 68.6 | 0 | - | - | 91.8
Fc1cccc(Cc2c(-c3cccc(Cl)c3)nc3c4ccccc4ccn23)c1 | - | - | - | 0 | - | - | -
N#C/C(=C\Nc1ccc2cn[nH]c2c1)c1nc(-c2ccc(Cl)cc2)cs1 | 0 | 0 | 77.6 | 0 | 0 | 0 | 83.3
O=C(CN(CC1CCCO1)S(=O)(=O)c1ccc(S(=O)(=O)NC2CC2)cc1)Nc1ccccc1 (stereo not drawn) | 0 | 0 | 51 | 0 | 0 | 0 | 0
COc1ccc(-c2cc(C(F)(F)F)nc(S(=O)(=O)CCCC(=O)Nc3cc(C)on3)n2)cc1OC | 0 | - | 0 | 0 | 0 | - | -
Cc1nc(C(=O)Nc2ccccc2Cl)cc2c1[nH]c1ccccc12 | 0 | 0 | 74.7 | 0 | 0 | 0 | 54.9
CCn1cc(CNC(=O)c2ccc(OC3CCN(Cc4ccccn4)CC3)cc2)cn1 | 0 | 0 | 0 | 0 | 0 | 0 | -
CCN1CCN(Cc2ccc(NC(=O)c3cc(NC(=O)C(=O)c4c[nH]c5ccccc45)cc(OC)c3)cc2C(F)(F)F)CC1 | 0 | 0 | 104.3 | 0 | 116.7 | 0 | 93.5
CCC(=O)NC(Nc1sc2c(c1C(=O)OC)CCCC2)(C(F)(F)F)C(F)(F)F | 0 | 0 | 51.3 | 0 | 0 | 0 | 0
CCOc1cc(C(=O)N/N=C/c2cn(-c3ccccc3)nc2-c2cc3ccccc3o2)cc(OCC)c1OCC | 0 | - | 58.8 | 0 | - | - | 62.6
COc1ccc(C(=O)Nc2ccc(NC(=O)c3ccccn3)cn2)cc1 | 0 | 0 | - | 0 | 0 | 0 | -
Cc1cc(C)c(S(=O)(=O)N2CCN(C(=O)c3c(C)noc3C)CC2)c(C)c1 | 0 | 0 | 0 | 0 | - | 0 | -
Cc1nc2c(ccc3nc(NC(=O)Cc4cccc5ccccc45)sc32)s1 | 0 | 0 | 51.0 | 0 | 0 | 0 | 57.9
O=C(O)CNc1nc(-c2ccccc2)nc2ccccc12 | 0 | 0 | - | 0 | 0 | 0 | -
CCn1c(-c2nn(-c3ccc(C)cc3)ccc2=O)n[nH]c1=S | 0 | 0 | 0 | 0 | - | 0 | -

Bioassay records deposited in PubChem BioAssay by several laboratories.
